Laboratory results reported in PubChem BioAssay (NCI).
This is part of a sample that, as a whole, favours compounds with a hit. Of some 83,000 tested, about 20% had one in any assay.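 Growth was measured after 48 h exposure to one concentration of compound in 96-well plates. Values under 10 count as active.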 Values without a mark were called inactive. Active and inactive are the calls of the source.

Tested on: HL-60(TB) leukemia
Assay: NCI-60 one-dose screen, 48 h (100 = growth as untreated, 0 = no growth, -100 = all killed)
Conditions: 10 µM unless noted

Row | Compound | growth
1 | Nc1n[nH]c2ccc([C@@H]3Nc4ccc5cn[nH]c5c4[C@H]4C5CCC(C5)[C@@H]34)cc12 (stereo not given in full) | -29.2% (active)
2 | CC(C)(C)OC(=O)N[C@@H](Cc1ccccc1)C(=O)N(Cc1ccccc1)C1(C(=O)NCc2ccccc2)CCN(Cc2ccccc2)CC1 | 7.23% (active)
3 | O=C(CCc1nnc2sc(OCc3ccccc3)nn12)c1nc2ccc([N+](=O)[O-])cc2[nH]1 | 97.9%
4 | O=c1[nH]cnc2c1ccn2C1OC(CO)C(O)C1O (stereo not given) | 34%
5 | O=C(O)c1cn(C2CC2)c2cc(N3CCN(C(=O)C[n+]4ccccc4)CC3)c(F)cc2c1=O | 112%
6 | CC(OC(=O)Nc1cccc(Cl)c1)C(=O)O (stereo not given) | 90.2%
7 | COC(=O)c1ccc(NC(N)=NCCC(C)(C)c2ccc(C(F)(F)F)cc2)nc1 | -41.4% (active)
8 | CC(=O)n1cc([C@H]2CC[C@H](c3cn(C(C)=O)c4ccccc34)c3c2[nH]c2ccccc32)c2ccccc21 | 111%
9 | O=c1ccc2c(ccc3ncccc32)o1 | 88.8%
10 | C=C(C)[C@@H]1CC[C@]2(C(=O)NCC(=O)O)CC[C@]3(C)[C@H](CC[C@@H]4[C@@]5(C)Cc6c([nH]c7ccccc67)C(C)(C)[C@@H]5CC[C@]43C)[C@@H]12 | 101%
11 | Nc1c(C(=O)Nc2ccccc2)sc2nc3c(cc12)CN(C(=O)OCc1ccccc1)CC3 | 17.1%
12 | CC(=O)O[C@@H]1C2CCC3C(CC[C@@]4(C)C3CC[C@@H]4C(C)N(C)C)[C@@]2(C)CC[C@@H]1NC(=O)C=C(C)C (stereo not given in full) | -58.8% (active)
13 | C#Cc1cccc(Nc2ncnc3cc(OCCOC)c(OCCOC)cc23)c1 | 49.2%
14 | CCNC(=O)OCCc1c2ccccc2nc2ccccc12 | 95.1%
15 | CCOC(=O)CC/C(C)=N\Nc1ccc([N+](=O)[O-])cc1 | 26.4%
16 | COC(=O)/C=C1/SC(=Nc2ccc(C(F)(F)F)cc2)N(CCc2c[nH]c3ccc(O)cc23)C1=O | -33.1% (active)
17 | COc1ccc(-c2nc(-c3ccccc3)c(-c3ccccc3)[nH]2)cc1OC1CCCCC1 | 97.6%
18 | CC(=O)/C(N=Nc1ccc(S(=O)(=O)c2ccc(N=N/C(C(C)=O)=C(/C)O)cc2)cc1)=C(\C)O | 88.5%
19 | Cc1cccc(N=Cc2ccccc2O)c1C | 87.9%
20 | OC(c1cc(-c2ccc(C(F)(F)F)cc2)nc(-c2ccc(C(F)(F)F)cc2)c1)C1CCCCN1 (stereo not given) | -61.8% (active)
21 | C=C(C)[C@@H]1CC[C@]2(c3ncc(C)o3)CC[C@]3(C)[C@H](CC[C@@H]4[C@@](C)(CCC#N)[C@H](C(=C)C)CC[C@]43C)[C@@H]12 | -27.9% [100 µM] (active)
22 | OCc1ccc(-c2ccc(-c3ccc(CO)s3)o2)s1 | 21.7%
23 | CC/C(=C(\c1ccc(OCCN2CCCCCCC2)cc1)c1ccc(OC(=O)C2CCCCC2)cc1)c1ccc(Cl)cc1 | 77.8%
24 | CCc1nnc(CNc2ccc(Cl)cc2)o1 | 92%
25 | Cc1onc(-c2c(F)cccc2Cl)c1-c1ncc(-c2ccc(Cl)cc2)o1 | 36.4%
